Experimental data as given in PubChem BioAssay (EPA / NIEHS).
Values joined by “and” are separate entries in the source; they are usually repeats but may differ in a detail not shown here. Equal entries are not always repeated. Results filed as inconclusive are left out. Some structures have more than one record in an assay (separate samples or runs), and their calls can disagree. Active and inactive are the calls of the source. How the source made its calls, unless noted: active means hit-call score of the fitted dose curve at least 0.9, where 1 is the maximum; inactive means score below 0.9.

Assays:
[1] = BSK_3C_TissueFactor: BioMAP Diversity Plus: 3C Assay for Tissue Factor Biomarker Activity (AID 2282997); conditions: BioMAP 3C HUVEC, tissue factor biomarker readout; actives raise or lower the signal
Summary of the method: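 Values derive from bidirectional curve fitting against DMSO of Tissue Factor ELISA signals, taken 24 h after dosing primary human umbilical vein endothelial cells.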

[2] = read-out: Intercellular Adhesion Molecule 1 (ICAM1), ICAM1 (gene 3383); experiment: BSK_3C_ICAM1: BioMAP Diversity Plus: 3C Assay for Intercellular Adhesion Molecule 1 (ICAM1) Biomarker Activity (AID 2283003); conditions: primary human endothelial cells (HUVEC); actives raise or lower the signal
Summary of the method: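 Primary human umbilical vein endothelial cells in the BioMAP 3C system were exposed to chemicals for 24 h, then ICAM-1 was quantified by ELISA. Activity was fitted bidirectionally against the DMSO negative control baseline.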

[3] = read-out: Human Leukocyte Antigen - DR isotype (HLADR), HLA-DRA (gene 3122); experiment: BSK_3C_HLADR: BioMAP Diversity Plus: 3C Assay for Human Leukocyte Antigen - DR isotype (HLADR) Biomarker Activity (AID 2283019); conditions: primary human endothelial cells (HUVEC); actives raise or lower the signal
Summary of the method: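 Endothelial cells from human umbilical vein are treated with test chemical; after 24 h, HLA-DR levels are measured by ELISA. Data are fitted in both directions using DMSO as the baseline.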

[4] = read-out: Matrix Metallopeptidase 1 (MMP1), MMP1 (gene 4312); experiment: BSK_BE3C_MMP1: BioMAP Diversity Plus: BE3C Assay for Matrix Metallopeptidase 1 (MMP1) Biomarker Activity (AID 2283024); conditions: primary human bronchial epithelial cells; actives raise or lower the signal
Summary of the method: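 Primary human bronchial epithelial cells were dosed with test chemicals, and MMP1 levels were measured by ELISA 24 h later. Data were fitted bidirectionally against DMSO as the negative control and activity baseline.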

[5] = read-out: Urokinase-type plasminogen activator receptor (uPAR), PLAUR (gene 5329); experiment: BSK_4H_uPAR: BioMAP Diversity Plus: 4H Assay for Urokinase-type plasminogen activator receptor (uPAR) Biomarker Activity (AID 2283030); conditions: primary human endothelial cells (HUVEC); actives raise or lower the signal
Summary of the method: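 Chemicals are dosed onto human vascular endothelial primary cells (umbilical vein). After 24 h, uPAR is read by ELISA. Gain or loss of signal is fitted relative to DMSO.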

[6] = read-out: Monokine induced gamma interferon (MIG), CXCL9 (gene 4283); experiment: BSK_CASM3C_MIG: BioMAP Diversity Plus: CASM3C Assay for Monokine induced gamma interferon (MIG) Biomarker Activity (AID 2283048); conditions: primary human coronary artery smooth muscle cells; actives raise or lower the signal;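 further: MIG protein level measured by ELISA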
[7] = read-out: serum amyloid A (SAA), SAA1 (gene 6288); experiment: BSK_CASM3C_SAA: BioMAP Diversity Plus: CASM3C Assay for serum amyloid A (SAA) Biomarker Activity (AID 2283049); conditions: primary human coronary artery smooth muscle cells; actives raise or lower the signal;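 further: SAA protein level quantified by ELISA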
[8] = read-out: Thrombomodulin, THBD (gene 7056); experiment: BSK_CASM3C_Thrombomodulin: BioMAP Diversity Plus: CASM3C Assay for Thrombomodulin Biomarker Activity (AID 2283051); conditions: primary human coronary artery smooth muscle cells; actives raise or lower the signal;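 further: thrombomodulin protein level measured by ELISA 24 h after dosing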
[9] = read-out: Tissue Factor, F3 (gene 2152); experiment: BSK_LPS_TissueFactor: BioMAP Diversity Plus: LPS Assay for Tissue Factor Biomarker Activity (AID 2283084); conditions: primary human HUVEC with PBMC; actives raise or lower the signal
Summary of the method: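 In this co-culture system of umbilical vein endothelium with PBMC, stimulated with LPS, cell-surface CD142 is detected by ELISA at 24 h. Endpoint values derive from bidirectional fitting, DMSO serving as baseline.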

[10] = read-out: Collagen I, COL1A1 (gene 1277); experiment: BSK_hDFCGF_CollagenI: BioMAP Diversity Plus: hDFCGF Assay for Collagen I Biomarker Activity (AID 2284250); conditions: primary human foreskin fibroblasts
Summary of the method: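 Primary human foreskin fibroblasts (hDFCGF system) exposed to chemical for 24 h; Collagen I measured by ELISA. Activity fitted in the positive direction relative to DMSO baseline, with SRB total-protein staining in parallel cultures for overt cytotoxicity.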

[11] = read-out: Monocyte Chemoattractant Protein-1 (MCP1), CCL2 (gene 6347); experiment: BSK_hDFCGF_MCP1: BioMAP Diversity Plus: hDFCGF Assay for Monocyte Chemoattractant Protein-1 (MCP1) Biomarker Activity (AID 2284285); conditions: primary human foreskin fibroblasts
Summary of the method: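 Human foreskin fibroblasts (hDFCGF system) were exposed to compound and secreted MCP-1 was measured by ELISA after 24 hours. Activity was fitted relative to DMSO. Cytotoxicity was checked by SRB total-protein staining in parallel cultures.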

[12] = ATG_GLI_CIS: Attagene CIS-FACTORIAL HepG2 Assay for human Zinc Finger Protein GLI1 (AID 2282945); conditions: HepG2, Attagene cis-factorial reporter mRNA, GLI element; actives raise or lower the signal
Summary of the method: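 HepG2 cells transiently transfected with cis-promoter multiplexed reporter units report endogenous transcription factor activity. After 24 h chemical exposure, reporter mRNA was quantified by RT-PCR, 6-FAM labelling, HpaI digestion and capillary electrophoresis, with bidirectional fitting against DMSO.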

[13] = target: Hepatocyte nuclear factor 6 (Homo sapiens) (UniProt Q9UBC0); experiment: ATG_HNF6_CIS: Attagene CIS-FACTORIAL HepG2 Assay for human Hepatocyte Nuclear Factor 6 (HNF6) (AID 2282952); conditions: HepG2 Attagene cis-factorial HNF6 reporter transcription; actives raise or lower the signal
Summary of the method: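 Reporter mRNA induction or loss in HepG2 after 24 h exposure; transient cis-MRTU transfection; fragments quantified by capillary electrophoresis; bidirectional analysis, DMSO as negative control.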

[14] = ATG_MRE_CIS: Attagene CIS-FACTORIAL HepG2 Assay for human Metal Responsive Element (MRE) (AID 2282954); conditions: HepG2 MRE cis-reporter transcription, Attagene multiplex; actives raise or lower the signal
Summary of the method: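 HepG2 cells transiently transfected with multiple cis-element reporter units measure endogenous MTF1-driven transcription. After 24 h compound exposure, reporter mRNA is quantified by RT-PCR with 6-FAM labelling, HpaI digestion and capillary electrophoresis; bidirectional fits versus DMSO.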

[15] = ATG_VDRE_CIS: Attagene CIS-FACTORIAL HepG2 Assay for human Vitamin D Receptor Element (VDRE) (AID 2282968); conditions: HepG2 VDRE cis-reporter transcription, actives raise or lower the signal
Summary of the method: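 HepG2 cells transiently transfected with cis-element reporter units, dosed 24 h; reporter mRNA measured by RT-PCR, 6-FAM labeling, HpaI digestion and capillary electrophoresis. Activity fitted bidirectionally against DMSO baseline.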

[16] = ATG_M_06_TRANS: Attagene TRANS-FACTORIAL HepG2 Assay for M06 Transcription Factor (Internal Marker) (AID 2282983; active means hit-call score of the fitted dose curve at least 0.9, where 1 is the maximum); conditions: HepG2 Attagene TRANS M06 internal marker reporter
Summary of the method: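 Measured by capillary electrophoresis of fluorescently labelled RT-PCR products, this endpoint reflects reporter mRNA in HepG2 cells harbouring exogenous NR-GAL4 reporter constructs after 24 h exposure, with DMSO as baseline.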

[17] = target: Nuclear respiratory factor 1 (Homo sapiens) (UniProt Q16656); experiment: ATG_NRF1_CIS: Attagene CIS-FACTORIAL HepG2 Assay for human Nuclear Respiratory Factor 1 (NRF1) Orphan Gene (AID 2282987); conditions: HepG2 NRF1 cis-element reporter, Attagene multiplex; actives raise or lower the signal
Summary of the method: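 Fluorescence intensity of labelled reporter cDNA fragments, resolved by capillary electrophoresis, served as readout for NRF1 cis-element activity. Transiently transfected HepG2 cells were dosed for 24 hours; activity in either direction was fitted against DMSO negative control.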

[18] = target: Cellular tumor antigen p53 (Homo sapiens) (UniProt P04637); experiment: ATG_p53_CIS: Attagene CIS-FACTORIAL HepG2 Assay for human p53 Transcription Factor (AID 2282994); conditions: HepG2 p53 cis-element reporter, Attagene mRNA; actives raise or lower the signal
Summary of the method: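 Using HepG2 hepatoma cells carrying cis-acting multiplexed reporters, mRNA induction is detected after a 24 h exposure. Gain- and loss-of-signal responses are fitted relative to DMSO-treated cells.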

[19] = ATG_M_32_CIS: Attagene CIS-FACTORIAL HepG2 Assay for M32 Transcription Factor (Internal Marker) (AID 2282949); conditions: HepG2 Attagene cis-factorial M32 reporter, mRNA; actives raise or lower the signal;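 further: background control marker of the multiplexed CIS panel rather than a real target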
Summary of the method: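 Internal background marker read-out: RT-PCR/capillary electrophoresis fluorescence of reporter transcripts from transiently transfected HepG2 cells after 24 h chemical exposure. Activity fitted bidirectionally relative to DMSO negative control.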

[20] = target: Hypoxia-inducible factor 1-alpha (Homo sapiens) (UniProt Q16665); experiment: ATG_HIF1a_CIS: Attagene CIS-FACTORIAL HepG2 Assay for human Hypoxia Inducible Factor 1 (HIF1A) (AID 2282951); conditions: HepG2 Attagene cis-factorial HIF1a reporter transcription; actives raise or lower the signal
Summary of the method: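 Measures endogenous transcription-factor activity through cis-regulated reporter mRNA in HepG2. Cells dosed 24 h; transcripts quantified by RT-PCR with 6-FAM-labelled products separated by capillary electrophoresis; DMSO serves as negative control.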

Measured: AC50

Chain of Hepatocyte nuclear factor 6 (Homo sapiens) (Q9UBC0 whole entry, looked up, the tested form may be a part): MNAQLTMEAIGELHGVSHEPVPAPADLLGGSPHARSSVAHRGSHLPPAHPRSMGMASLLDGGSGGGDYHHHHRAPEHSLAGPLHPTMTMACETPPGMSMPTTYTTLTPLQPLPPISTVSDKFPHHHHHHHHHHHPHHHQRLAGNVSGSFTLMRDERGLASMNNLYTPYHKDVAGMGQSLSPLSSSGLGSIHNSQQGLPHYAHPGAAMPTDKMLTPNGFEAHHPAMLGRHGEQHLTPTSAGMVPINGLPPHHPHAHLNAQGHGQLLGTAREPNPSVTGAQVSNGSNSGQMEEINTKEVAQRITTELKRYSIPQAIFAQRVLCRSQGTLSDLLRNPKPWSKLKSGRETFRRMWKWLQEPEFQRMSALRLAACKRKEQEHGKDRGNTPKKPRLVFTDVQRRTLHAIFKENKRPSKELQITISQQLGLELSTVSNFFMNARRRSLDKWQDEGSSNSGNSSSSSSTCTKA
Chain of Hypoxia-inducible factor 1-alpha (Homo sapiens) (Q16665 whole entry, looked up): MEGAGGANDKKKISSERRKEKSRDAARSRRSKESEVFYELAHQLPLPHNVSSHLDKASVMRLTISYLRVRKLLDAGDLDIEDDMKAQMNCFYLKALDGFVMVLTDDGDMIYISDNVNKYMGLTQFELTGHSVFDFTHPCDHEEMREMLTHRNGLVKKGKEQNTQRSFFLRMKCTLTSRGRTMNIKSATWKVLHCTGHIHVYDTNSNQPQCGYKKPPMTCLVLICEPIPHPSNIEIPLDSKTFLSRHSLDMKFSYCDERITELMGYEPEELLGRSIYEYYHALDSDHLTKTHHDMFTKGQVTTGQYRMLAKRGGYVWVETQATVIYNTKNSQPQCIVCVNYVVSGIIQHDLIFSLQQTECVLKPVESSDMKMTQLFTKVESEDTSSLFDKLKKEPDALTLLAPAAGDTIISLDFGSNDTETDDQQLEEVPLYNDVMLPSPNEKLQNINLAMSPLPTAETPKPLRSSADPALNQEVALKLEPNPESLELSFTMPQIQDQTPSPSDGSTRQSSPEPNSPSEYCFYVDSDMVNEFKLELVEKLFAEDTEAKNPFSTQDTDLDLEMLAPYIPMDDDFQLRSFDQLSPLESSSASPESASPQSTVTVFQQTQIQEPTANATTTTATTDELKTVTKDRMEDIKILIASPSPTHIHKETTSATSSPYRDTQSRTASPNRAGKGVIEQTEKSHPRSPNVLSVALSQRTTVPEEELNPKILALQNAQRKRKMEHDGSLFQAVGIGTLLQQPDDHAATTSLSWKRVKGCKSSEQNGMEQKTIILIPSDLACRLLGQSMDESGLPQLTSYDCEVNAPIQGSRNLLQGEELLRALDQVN
Chain of Nuclear respiratory factor 1 (Homo sapiens) (Q16656 whole entry, looked up, the tested form may be a part): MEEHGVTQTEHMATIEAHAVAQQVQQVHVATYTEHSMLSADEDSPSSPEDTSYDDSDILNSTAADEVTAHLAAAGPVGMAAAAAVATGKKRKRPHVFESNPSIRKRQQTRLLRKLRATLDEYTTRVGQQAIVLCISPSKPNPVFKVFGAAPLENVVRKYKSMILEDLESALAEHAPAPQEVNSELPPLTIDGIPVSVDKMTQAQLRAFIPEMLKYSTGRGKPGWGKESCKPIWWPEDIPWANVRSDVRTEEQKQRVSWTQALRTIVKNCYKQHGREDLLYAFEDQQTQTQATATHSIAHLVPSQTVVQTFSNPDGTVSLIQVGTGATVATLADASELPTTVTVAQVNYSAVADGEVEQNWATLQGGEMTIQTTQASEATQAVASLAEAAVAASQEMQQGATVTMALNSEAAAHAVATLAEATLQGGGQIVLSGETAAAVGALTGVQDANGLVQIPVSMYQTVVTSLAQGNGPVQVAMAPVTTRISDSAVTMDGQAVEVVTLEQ
Chain of Cellular tumor antigen p53 (Homo sapiens) (P04637 whole entry, looked up): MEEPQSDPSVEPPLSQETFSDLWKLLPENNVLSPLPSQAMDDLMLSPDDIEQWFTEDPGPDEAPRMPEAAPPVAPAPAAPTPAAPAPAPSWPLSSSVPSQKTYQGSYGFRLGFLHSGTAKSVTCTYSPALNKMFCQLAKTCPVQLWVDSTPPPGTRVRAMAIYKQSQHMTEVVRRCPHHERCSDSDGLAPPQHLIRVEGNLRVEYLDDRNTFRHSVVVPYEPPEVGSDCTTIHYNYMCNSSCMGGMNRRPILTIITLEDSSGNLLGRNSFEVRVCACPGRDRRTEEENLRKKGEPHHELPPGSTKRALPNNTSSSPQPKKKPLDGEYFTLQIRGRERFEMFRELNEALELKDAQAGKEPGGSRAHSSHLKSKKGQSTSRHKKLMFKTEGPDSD

CC(C)C1OCCN1CCOC(=O)NCCCCCCNC(=O)OCCN1CCOC1C(C)C (stereo unspecified)
inactive: [1] | [2] | [3] | [4] | [5] | [6] | [7] | [8] | [9] | [10] | [11]
active: [10] 1.44 µM | [11] 149 nM

Nc1ccc(S(=O)(=O)Nc2cnc3ccccc3n2)cc1
inactive: [12] | [13] | [14] | [15] | [16] | [17] | [18]

O=C(C1CCCCC1)N1CC(=O)N2CCc3ccccc3C2C1 (stereo unspecified)
inactive: [12] | [19] | [14] | [16] | [17] | [18]
active: [15] 13.7 µM

O=[N+]([O-])c1cc(S(=O)(=O)Nc2ccccc2)ccc1Nc1ccccc1
inactive: [1] | [2] | [5] | [6] | [7] | [9] | [10]
active: [1] 34.8 µM | [3] 13.9 µM | [4] 5.29 µM and 5.21 µM | [5] 33.5 µM | [8] 5.66 µM and 8.09 µM | [9] 2.78 µM | [10] 3.86 µM | [11] 30.8 µM and 29.7 µM

CNC(=C[N+](=O)[O-])NCCSCc1csc(CN(C)C)n1
inactive: [12] | [19] | [13] | [17] | [18]

COc1ccc(C(=O)c2ccccc2O)c(O)c1
active: [1] 20 µM and 17.9 µM | [3] 20 µM | [5] 10.2 µM | [6] 20 µM and 16.1 µM
inactive: [2] | [3] | [4] | [5] | [7] | [8] | [9] | [10] | [11]

Oc1cccc2ccccc12
active: [1] 12.1 µM | [3] 10.5 µM | [8] 5.22 µM | [9] 6.27 µM
not listed: [10] | [11] | [12]
inactive: all other assays above

CO[Si](CCCNCCN)(OC)OC
inactive: [12] | [19] | [20] | [13] | [14] | [15] | [16] | [17]

O=C(O)c1cc(Cl)cc(Cl)c1O
inactive: [12] | [19] | [20] | [13] | [14] | [15] | [16] | [17] | [18]

CC(=O)OC(C)(C)Cc1ccccc1
inactive: [19] | [20] | [13] | [14] | [15] | [16] | [17] | [18]

COc1ccccc1Oc1c(NS(=O)(=O)c2ccc(C(C)(C)C)cc2)nc(-c2ncccn2)nc1OCCO
inactive: [1] | [2] | [3] | [4] | [5] | [6] | [7] | [8] | [9] | [10] | [11]
active: [4] 20 µM | [7] 3.97 µM | [8] 7.25 µM

CC(C)(C)NC(=O)[C@@H]1CN(Cc2cccnc2)CCN1C[C@@H](O)C[C@@H](Cc1ccccc1)C(=O)N[C@H]1c2ccccc2C[C@H]1O
inactive: [12] | [19] | [20] | [15] | [17] | [18]

COc1cccc(OC)c1C(=O)O
inactive: [12] | [19] | [20] | [13] | [14] | [15] | [16] | [17] | [18]
